Screens as filed in PubChem.
This is a sample that favours compounds with a hit; in the whole collection about 8% have one here.
KB-V1 MDR tox – qHTS assay for MDR1-selective chemotherapeutics: Primary screen using the drug-selected MDR subline cells KB-V1. KB-V1 MDR cells viability, CellTiter-Glo, 72 h. 3.4% of 400,000 active. Potency, µM (series often up to 46.1 µM), hits mostly cytotoxic; also: % is scaled to controls: 0 for no effect and ±100 for the full control effect; nearly all actives have a fitted effect of over 60% in size
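Drug-selected KB-V1 cells, grown in DMEM lacking phenol red with 10% FBS, receive compound titrations; after three days at 37 degrees C, surviving cell ATP is quantified by CellTiter-Glo luminescence and responses normalized and curve-fitted.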
MCF10A rereplic – A quantitative high throughput screen for small molecules that induce DNA re-replication in MCF 10a normal breast cells. MCF 10A DNA re-replication, Hoechst nuclear intensity, 48 h. Potency, µM (doses to about 46.1 µM), without a hit: at the top dose activity, positive = re-replication, usual class: activators. 2.9% of 350,000 active. AID 624296, 2012; also: % of control where 0% means no effect; nearly all actives have a fitted effect of over 50% in size
HT1080 IDH1KD tx – qHTS for induction of synthetic lethality in tumor cells producing 2HG: qHTS for the HT-1080-IDH1KD cell line; HT-1080 IDH1 knockdown viability, ATP luminescence, 48 h; Potency, µM (series often up to 46.1 µM), for inactives: at the highest dose activity, negative = toxicity, most hits filed as cytotoxic; 2% of 360,000 active; AID 686971, 2013;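 also: 0% = DMSO wells and -100% = cell-free medium wells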
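Assay cells: HT-1080 with IDH1 knockdown, 750 per well, RPMI/5% FBS. Exposure: 48 h at 37 °C following 2 h pre-incubation. Read: CellTiter-Glo luminescence; fitted concentration-response, curve class assigned.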
KB-3-1 tox – qHTS assay for MDR1-selective chemotherapeutics: Primary screen using the parental adenocarcinoma cell KB-3-1. Potency, µM (doses to about 46.1 µM), hits mostly cytotoxic. AID 1347075, 2019. 1.4% of 400,000 active. KB-3-1 viability, CellTiter-Glo ATP luminescence, 72 h; also: % is scaled to controls: 0 for no effect and ±100 for the full control effect; nearly all actives have a fitted effect of over 60% in size
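Cytotoxicity in the drug-sensitive parental line KB-3-1 was scored as loss of CellTiter-Glo luminescence following 72 h incubation with compound. Values come from curve fitting of normalized concentration-response data.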
SW480 rerep – A quantitative high throughput screen for small molecules that induce DNA re-replication in SW480 colon adenocarcinoma cells | SW480 DNA re-replication, Hoechst DNA content imaging, 48 h | Potency, µM (series often up to 46.1 µM), without a hit: at the top dose re-replication activation, actives largely listed as activators | 1.8% of 340,000 active | AID 624297, 2012; also: % of control where 0% means no effect; nearly all actives have a fitted effect of over 55% in size
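Compounds, transferred as 23 nL by pin tool, were incubated with cells for 48 hr; DNA content per nucleus was then quantified by Hoechst staining and fluorescence plate imaging.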
HT1080-NT tox – qHTS for induction of synthetic lethality in tumor cells producing 2HG: qHTS for the HT-1080-NT fibrosarcoma cell line. 1.6% of 360,000 active. HT-1080-NT fibrosarcoma viability, CellTiter-Glo ATP luminescence, 48 h. Potency, µM (highest dose often 46.1 µM), without a hit: top-dose activity, negative = less viability, usual class: cytotoxic. AID 686970, 2013;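 also: NT is the 2HG producing partner of a matched IDH1 knockdown line; 0% = DMSO-treated cells and -100% = media-only wells without cells; nearly all actives have a fitted effect of over 55% in size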
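Toxicity toward the 2HG-producing NT line was scored as %Activity, normalised to DMSO and no-cell wells, from CellTiter-Glo luminescence after 48 hours' treatment.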
* = called active by the depositor; i = inactive; ? = inconclusive; nt = no result given; [ ] = remark or other dose. Calls follow the shape of the dose curve; as a rule, active = well fitted curve in the direction sought with a large enough effect; inconclusive = small, poorly fitted or top-dose-only effect, or another doubt; inactive = no such curve, though single readings can be large; an effect the other way counts as inactive or inconclusive. Potency is read from the fitted curve at half-maximal effect.

SMILES	KB-V1 MDR tox	MCF10A rereplic	HT1080 IDH1KD tx	KB-3-1 tox	SW480 rerep	HT1080-NT tox
CC(=O)Nc1cccc(Oc2nc(-c3ccccn3)nc3ccccc23)c1	?	?	3.1%	?	65.8%	7.2%
CCCN=C1CC(C)(C)CC(=O)/C1=C(/O)CCC	i	?	9.4%	i	?	16.7%
O=C(CN1CCCCC1)Nc1cccc(-n2cnnn2)c1	i	5.7%	2.9%	i	-0.7%	2.9%
CN(C)CCNC(=O)c1ccccc1	i	-3.6%	1.1%	i	-8.5%	0.2%
ClCCn1cnc2c(SCc3ccccc3Cl)ncnc21	?	8.7%	?	?	7.6%	-20.7%
CN(C)CC(O)c1ccc(C=Cc2ccc(Cl)cc2)cc1 (stereo not drawn)	?	?	5.8µM*	?	3.7%	-4.9%
Cn1c(CN2CCN(c3cccc(Cl)c3)CC2)nc2ccccc21	?	?	-1.0%	i	20.6µM*	-1.9%
CCOC(=O)C(=Cc1cc(=O)c(OC)co1)C(=O)OCC	?	1.64µM*	18.4µM*	4.61µM*	?	11.6µM*
NNC(=S)Nc1ccc(S(=O)(=O)N2CCOCC2)cc1	?	-0.2%	-1.8%	i	3.1%	5.3%
c1ccc(Nc2cccc3c(Nc4ccccc4)cccc23)cc1	i	?	-7.1%	i	?	?
CC(C)NC(=O)c1[nH]nc2c1CCc1ccccc1-2	i	6.3%	-3.7%	i	?	2.8%
CC(/C=C/c1ccccc1)=N\NC(=O)c1ccc2c(c1)OCCO2	i	20.8%	-26.4%	?	18.4µM*	-13.6%
CS(=O)(=O)N(CC(=O)Nc1ccc(CC#N)cc1)c1ccc(C23CC4CC(CC(C4)C2)C3)cc1	?	?	10µM*	i	-0.4%	?
Cc1cccc(NC(=O)/C(C#N)=C/c2cn(CC(=O)NCc3ccco3)c3ccccc23)c1C	?	?	-46.3%	?	?	-46.1%
Fc1ccc(N=C2NN=C(c3cc(F)ccc3F)CS2)cc1	i	?	?	?	?	?
CCOc1ccc2nc(/N=C/c3c(C)[nH]n(-c4ccc(C)cc4)c3=O)sc2c1	10.3µM*	-13.1%	?	11.6µM*	-74.1%	?
COc1ccc(OC)c2nc3c(C(=O)NCCN(C)C)cccc3nc12	20.6µM*	?	20.6µM*	?	?	?
COc1ccc(CCNC(=O)C(=O)NCC2CCCN2S(=O)(=O)c2ccccc2)cc1 (stereo not drawn)	i	?	-4.6%	i	4.61µM*	?
C#CCNC(=O)C1=C[C@H](c2ccc(C#C)cc2)C[C@H](OCc2ccc(CO)cc2)O1	i	-3.1%	-3.0%	i	?	-2.5%
O=C(NCC1CCN(S(=O)(=O)c2ccccc2)CC1)Nc1ccccc1	i	11.7%	0.8%	i	-10.6%	-9.9%
CCOC(=O)N1CCN(C(=O)COc2ccc(Br)cc2Cl)CC1	7.31µM*	0.2%	-2.3%	i	0.3%	-3.9%
Cc1cc(C)cc(OCC(O)CN2C(=O)NC(C)(C)C2=O)c1 (stereo not drawn)	i	9.1%	4.7%	i	2.1%	0.0%
Cc1ccc(NC(=O)c2cccc(S(=O)(=O)N(C)c3ccccc3)c2)cc1S(=O)(=O)N1CCOCC1	5.17µM*	-2.2%	-15.4%	?	0.4%	-3.6%
CCOc1cc2[nH]c(=S)n(Cc3ccc(C)o3)c(=O)c2cc1OCC	i	?	11.6%	i	?	13.6%
CCOc1ccccc1N1CCN(C(=O)c2cccc(S(=O)(=O)N3CCOCC3)c2)CC1	23.1µM*	2.0%	-3.6%	?	-3.5%	-0.5%
SMILES	KB-V1 MDR tox	MCF10A rereplic	HT1080 IDH1KD tx	KB-3-1 tox	SW480 rerep	HT1080-NT tox
O=C(CCc1ccccc1)Nc1ccccc1OC(=O)c1ccccc1	i	1.5%	-26.9%	i	14.2%	-23.7%
CN(C)CCSc1nnc2[nH]c3ccccc3c2n1	i	?	-1.0%	i	-3.8%	-1.0%
O=[N+]([O-])c1ccc(N/N=C/c2cccc(O)c2O)cc1	i	23.1µM*	?	?	?	?
COc1ccc(C2NCCc3c2[nH]c2ccccc32)cc1CSc1nc2ccccc2s1 (stereo not drawn)	23.1µM*	?	23.1µM*	?	nt	23.1µM*
CCc1nn(C(C)C(=O)N2CC(C)CC(C)C2)c(=O)c2cc3occc3n12 (stereo not drawn)	i	-11.6%	8.3%	i	-3.9%	7.4%
CC(C)C[C@H](NC(=O)N1CC(=O)Nc2ccccc21)C(=O)N1CCC[C@H]1C(=O)O	?	?	0.4%	i	-5.2%	-1.3%
CS(=O)(=O)N1CCC(C(=O)Nc2ccc(Oc3ccccc3)cc2)CC1	?	9.2µM*	-17.2%	i	16.4µM*	-22.2%
Cc1cc(C)cc(NC(=S)N=Nc2c(O)n(C)c3ccc(S(=O)(=O)N4CCOCC4)cc23)c1	i	-5.4%	-16.2%	i	?	-13.1%
Cc1cccc(/C=N\Nc2cn[nH]c(=O)c2Cl)c1	4.11µM*	23.2%	?	i	0.9%	-9.7%
O=C(N/N=C1\CCCc2c1[nH]c1ccc(Cl)cc21)c1ccncc1	i	20.6%	?	?	26.7%	?
O=C(Nc1ccc(Cc2ccncc2)cc1)C1CCC(N2C(=O)C3CC=CCC3C2=O)CC1 (stereo not drawn)	14.6µM*	-12.4%	-20.6%	i	1.5%	-25.0%
CC(=O)OC(C(=O)NC1CCCCC1)c1ccc(C#N)cc1 (stereo not drawn)	i	-2.3%	-4.8%	i	-3.9%	-1.4%
COc1ccccc1C1CC(c2ccc(Br)cc2)=NN1C(=O)c1cccnc1 (stereo not drawn)	?	?	14.6µM*	?	?	?
CCOc1ccc(NS(=O)(=O)c2ccc3c(c2)N(C(C)=O)CCO3)cc1	?	7.8%	-8.4%	i	?	-1.9%
CN(C)c1ccc(N=Nc2ccccc2C(=O)OCC(=O)N2CCCCCC2)cc1	3.26µM*	?	-19.4%	?	-5.5%	-15.9%
OCCN=C1CCCc2c1[nH]c1ccc(Br)cc21	0.326µM*	20.6%	-0.1%	1.03µM*	-2.1%[9.22 µM]	-5.5%
O=C(CN1C(=O)c2cccc3cccc(c23)C1=O)NCCN1CCOCC1	i	1.84µM*	8.5%	i	-8.6%	5.8%
CCCCOc1ccc(C(=O)Nc2ccc(N3CCN(C(C)=O)CC3)cc2)cc1	2.59µM*	1.1%	10.8%	i	-9.1%	12.9%
